These results are taken from ChEMBL document CHEMBL1961873, “Compounds: GSK PKIS; Assays: Nanosyn kinase panel” (2012).

Values joined by “and” are separate entries in the source; they are usually repeats but may differ in a detail not shown here. Equal values may be shown once.

For assay [1], the target named is Calcium/calmodulin-dependent protein kinase type II subunit alpha (Homo sapiens) (UniProt Q9UQM7). The note with it: at 1 µM.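 Also: reported value is a mean percent inhibition of CAMK2A.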
For assay [2], the target named is Calcium/calmodulin-dependent protein kinase type II subunit delta (Homo sapiens) (UniProt Q13557). The note with it: at 0.1 µM.
Assay [3] has the same target. The note with it: at 1 µM.
Assay [4] concerns the target T1, Calcium/calmodulin-dependent protein kinase type IV (Homo sapiens) (UniProt Q16566).
T1 sequence (whole entry): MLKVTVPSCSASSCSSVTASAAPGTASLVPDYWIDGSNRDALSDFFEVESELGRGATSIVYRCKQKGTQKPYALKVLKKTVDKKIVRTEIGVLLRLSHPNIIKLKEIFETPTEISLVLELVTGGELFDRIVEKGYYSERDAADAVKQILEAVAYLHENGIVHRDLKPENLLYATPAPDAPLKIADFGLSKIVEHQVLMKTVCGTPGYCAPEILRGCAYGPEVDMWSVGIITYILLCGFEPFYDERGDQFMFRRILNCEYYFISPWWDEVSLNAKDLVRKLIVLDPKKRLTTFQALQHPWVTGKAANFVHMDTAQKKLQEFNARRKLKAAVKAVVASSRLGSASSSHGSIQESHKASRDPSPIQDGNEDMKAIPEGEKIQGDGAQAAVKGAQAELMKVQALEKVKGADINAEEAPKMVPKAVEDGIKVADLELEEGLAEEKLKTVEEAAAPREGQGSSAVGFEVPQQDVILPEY
The conditions noted are these: at 0.1 µM.

For assay [5], the target named is T1, Calcium/calmodulin-dependent protein kinase type IV (Homo sapiens). The conditions noted are these: at 1 µM.
Assay [6] deals with T2, Serine/threonine-protein kinase Chk1 (Homo sapiens) (UniProt O14757).
T2 sequence (whole entry): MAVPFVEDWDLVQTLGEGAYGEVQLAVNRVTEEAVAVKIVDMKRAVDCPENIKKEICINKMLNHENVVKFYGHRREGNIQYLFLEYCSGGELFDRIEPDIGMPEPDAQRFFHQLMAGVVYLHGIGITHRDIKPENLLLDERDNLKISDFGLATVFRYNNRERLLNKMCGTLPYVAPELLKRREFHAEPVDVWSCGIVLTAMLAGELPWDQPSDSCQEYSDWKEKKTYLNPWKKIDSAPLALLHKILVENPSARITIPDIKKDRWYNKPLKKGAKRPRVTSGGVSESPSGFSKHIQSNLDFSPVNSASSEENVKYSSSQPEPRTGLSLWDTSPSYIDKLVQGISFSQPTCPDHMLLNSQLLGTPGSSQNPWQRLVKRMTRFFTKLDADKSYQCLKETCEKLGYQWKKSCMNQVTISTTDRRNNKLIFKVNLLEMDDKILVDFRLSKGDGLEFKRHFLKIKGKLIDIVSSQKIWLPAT
The conditions noted are these: at 0.1 µM.

In assay [7] the target is T2, Serine/threonine-protein kinase Chk1 (Homo sapiens). The note with it: at 1 µM.
Assay [8] deals with Serine/threonine-protein kinase Chk2 (Homo sapiens) (UniProt O96017). The conditions noted are these: at 0.1 µM.
For assay [9] the target is unchanged. The conditions noted are these: at 1 µM.
The target of assay [10] is Death-associated protein kinase 1 (Homo sapiens) (UniProt P53355). The note with it: at 0.1 µM.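 Also: reported figure is the mean inhibition of DAPK1.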
Death-associated protein kinase 1 (Homo sapiens), sequence (P53355 whole entry, looked up): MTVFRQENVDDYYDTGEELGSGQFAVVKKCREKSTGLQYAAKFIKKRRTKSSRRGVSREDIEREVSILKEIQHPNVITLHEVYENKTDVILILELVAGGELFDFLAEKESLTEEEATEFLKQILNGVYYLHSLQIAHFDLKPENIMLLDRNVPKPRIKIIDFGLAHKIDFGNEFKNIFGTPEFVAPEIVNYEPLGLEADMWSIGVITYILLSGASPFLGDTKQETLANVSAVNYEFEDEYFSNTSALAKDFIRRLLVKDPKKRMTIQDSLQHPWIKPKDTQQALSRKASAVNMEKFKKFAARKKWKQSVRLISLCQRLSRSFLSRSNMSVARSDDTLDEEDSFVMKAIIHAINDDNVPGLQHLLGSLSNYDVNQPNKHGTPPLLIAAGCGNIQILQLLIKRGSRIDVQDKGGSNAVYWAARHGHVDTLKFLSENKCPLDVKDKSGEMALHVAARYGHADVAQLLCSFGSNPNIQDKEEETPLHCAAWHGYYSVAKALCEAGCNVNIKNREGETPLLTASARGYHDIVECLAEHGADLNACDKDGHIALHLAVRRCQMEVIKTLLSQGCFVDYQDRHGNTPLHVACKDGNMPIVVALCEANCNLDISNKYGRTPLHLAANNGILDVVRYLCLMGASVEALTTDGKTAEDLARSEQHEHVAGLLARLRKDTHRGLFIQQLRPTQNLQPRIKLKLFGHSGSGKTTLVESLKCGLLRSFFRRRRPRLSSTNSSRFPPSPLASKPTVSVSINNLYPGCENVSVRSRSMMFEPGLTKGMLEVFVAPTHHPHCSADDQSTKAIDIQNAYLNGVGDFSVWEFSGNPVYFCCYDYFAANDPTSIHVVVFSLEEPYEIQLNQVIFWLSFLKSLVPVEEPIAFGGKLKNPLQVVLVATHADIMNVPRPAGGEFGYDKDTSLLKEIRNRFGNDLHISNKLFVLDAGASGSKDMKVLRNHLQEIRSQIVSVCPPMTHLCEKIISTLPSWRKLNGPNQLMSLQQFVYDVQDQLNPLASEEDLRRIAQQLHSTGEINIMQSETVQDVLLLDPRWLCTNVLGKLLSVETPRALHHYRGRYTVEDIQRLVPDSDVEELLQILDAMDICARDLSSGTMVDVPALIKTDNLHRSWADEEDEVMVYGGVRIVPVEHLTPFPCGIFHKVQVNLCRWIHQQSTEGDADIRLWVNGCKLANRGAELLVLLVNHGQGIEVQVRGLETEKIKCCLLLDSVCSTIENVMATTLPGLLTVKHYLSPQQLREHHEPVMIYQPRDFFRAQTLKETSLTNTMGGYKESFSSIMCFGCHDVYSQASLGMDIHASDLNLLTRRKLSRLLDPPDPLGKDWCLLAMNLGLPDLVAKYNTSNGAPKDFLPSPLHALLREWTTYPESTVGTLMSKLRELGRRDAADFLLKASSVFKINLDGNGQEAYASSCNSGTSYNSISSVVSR

Calcium/calmodulin-dependent protein kinase type II subunit alpha (Homo sapiens), sequence (Q9UQM7 whole entry): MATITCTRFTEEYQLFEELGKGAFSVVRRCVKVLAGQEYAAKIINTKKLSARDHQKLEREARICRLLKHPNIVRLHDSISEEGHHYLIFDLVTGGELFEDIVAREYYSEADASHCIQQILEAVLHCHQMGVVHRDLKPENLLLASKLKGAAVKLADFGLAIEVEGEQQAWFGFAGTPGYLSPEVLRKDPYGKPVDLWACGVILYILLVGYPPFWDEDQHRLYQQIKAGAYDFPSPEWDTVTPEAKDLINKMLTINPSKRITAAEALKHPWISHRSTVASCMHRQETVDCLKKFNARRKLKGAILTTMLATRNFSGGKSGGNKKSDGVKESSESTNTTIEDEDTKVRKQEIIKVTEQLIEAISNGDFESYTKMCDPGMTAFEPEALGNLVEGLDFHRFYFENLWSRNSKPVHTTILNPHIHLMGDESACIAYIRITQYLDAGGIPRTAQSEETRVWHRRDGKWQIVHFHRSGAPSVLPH
Calcium/calmodulin-dependent protein kinase type II subunit delta (Homo sapiens), sequence (Q13557 whole entry): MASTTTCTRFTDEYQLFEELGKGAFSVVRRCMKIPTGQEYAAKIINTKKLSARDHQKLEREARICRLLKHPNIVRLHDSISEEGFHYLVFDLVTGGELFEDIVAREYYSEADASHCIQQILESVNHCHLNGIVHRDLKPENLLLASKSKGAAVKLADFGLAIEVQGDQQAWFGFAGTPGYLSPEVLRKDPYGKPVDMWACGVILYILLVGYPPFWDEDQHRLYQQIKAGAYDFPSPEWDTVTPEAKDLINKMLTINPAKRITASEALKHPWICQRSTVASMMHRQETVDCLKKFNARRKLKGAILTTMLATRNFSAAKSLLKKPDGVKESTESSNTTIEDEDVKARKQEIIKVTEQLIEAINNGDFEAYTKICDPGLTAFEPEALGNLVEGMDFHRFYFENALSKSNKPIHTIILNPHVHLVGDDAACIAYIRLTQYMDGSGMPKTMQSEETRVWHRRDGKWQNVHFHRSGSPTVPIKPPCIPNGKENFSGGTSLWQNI
Serine/threonine-protein kinase Chk2 (Homo sapiens), sequence (O96017 whole entry): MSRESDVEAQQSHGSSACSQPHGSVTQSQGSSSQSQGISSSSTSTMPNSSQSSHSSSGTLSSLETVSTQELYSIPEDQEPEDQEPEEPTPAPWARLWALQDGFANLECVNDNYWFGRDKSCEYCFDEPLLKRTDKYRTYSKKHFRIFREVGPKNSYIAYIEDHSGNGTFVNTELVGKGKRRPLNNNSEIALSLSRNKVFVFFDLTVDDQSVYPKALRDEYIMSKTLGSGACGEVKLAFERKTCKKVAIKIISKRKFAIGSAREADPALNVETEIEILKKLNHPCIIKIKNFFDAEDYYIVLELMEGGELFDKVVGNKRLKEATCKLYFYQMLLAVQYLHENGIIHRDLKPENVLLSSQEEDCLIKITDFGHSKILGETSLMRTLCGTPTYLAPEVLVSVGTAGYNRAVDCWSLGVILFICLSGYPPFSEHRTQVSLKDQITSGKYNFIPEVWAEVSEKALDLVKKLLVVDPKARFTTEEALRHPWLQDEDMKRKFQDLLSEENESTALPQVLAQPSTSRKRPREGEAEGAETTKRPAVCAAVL

Broadly, the inhibition is the relative decrease from the control value, in per cent. With `Cn1c(-c2nonc2N)nc2cnccc21`, the inhibition in [1] is 1.59%; in assay [2], 2.9%; in [3], 4.76%; in assay [4] it was 2.54%; in assay [5], 2.02%; in [6], 1.55%. In addition, the inhibition in assay [7] amounted to 2.48%; in assay [8], 2.16%; in assay [9], 3.21%; in assay [10] it was 2.36%.
As for `O=C(O[C@H]1CN[C@H](C#Cc2cc3ncnc(Nc4ccc5c(cnn5Cc5ccccc5)c4)c3s2)C1)N1CCOCC1`, the inhibition was -1.88% in assay [1]; 0.73% in assay [2]; 0.8% in [3]; 0.67% in [4]; -0.25% in assay [5]; 0.36% in [6]. Also, the inhibition in assay [7] is -0.07%; in assay [8] it was -1.25%; in assay [9], 0.86%; in [10] it was -0.35%.
Regarding `COc1c(C(N)=O)cc(-c2ccc(Cl)cc2)cc1-c1ccc(S(N)(=O)=O)cc1`, the inhibition in [1] was 6.07%; in [2] it was 4.78%; in assay [3], 8.49%; in [4] it was -0.13%; in [5], 3.77%; in assay [6], -0.02%. Moreover, the inhibition in [7] was found to be 1.33%; in assay [8], 5.72%; in [9] it was 10.5%; in assay [10], 1.52%.
For the compound `CNC(=O)c1ncccc1Nc1nc(Nc2cc3c(cc2OC)CCCN3C(=O)CN(C)C)nc2[nH]ccc12`, the inhibition was 5.55% in [1]; 4.46% in assay [2]; 8.21% in assay [3]; 0.87% in [4]; 5.93% in [5]; 3.13% in assay [6]. Moreover, the inhibition came to 4.54% in assay [7], 3.89% in assay [8], 11.9% in [9] and 4.3% in assay [10].
For the compound `CC1(C)CC(n2cnc(-c3ccc(F)cc3)c2-c2ccnc(N)n2)CC(C)(C)N1`, the inhibition was -1.67% in assay [1]; 0.69% in [2]; -0.31% in assay [3]; 0.52% in assay [4]; -0.57% in [5]; -3.33% in assay [6]. Also, the inhibition in assay [7] was -6.27%; in assay [8], -4.96%; in assay [9] it was -4.4%; in assay [10], -7.58%.
`NS(=O)(=O)c1ccc(N/N=C2\C(=O)Nc3ccc(C(=O)NCc4ccncc4)cc32)cc1`: the inhibition in assay [1] is 5.1%; in assay [2] it was 3.39%; in assay [3], 11.8%; in assay [4] it was -2.17%; in assay [5] it was -4.16%; in assay [6], 2.58%. Further, the inhibition in assay [7] stood at 11.1%; in [8] it was 4.18%; in assay [9], 19.2%; in assay [10], 4.72%.
Regarding `NS(=O)(=O)c1ccc(N/N=C2\C(=O)Nc3cccc(CCc4ccncc4)c32)cc1`, the inhibition in assay [1] is 1.32%; in assay [2] it was -0.63%; in assay [3], 4.29%; in assay [4], 1.59%; in [5], 0.34%; in assay [6], 1.74%. Besides, the inhibition was 1.93% in assay [7], -0.6% in [8], 0.61% in [9] and -0.39% in assay [10].
Turning to `FC(F)(F)CNc1nccc(-c2cnn3ncccc23)n1`, the inhibition is -1.03% in [1]; 2.87% in assay [2]; 1.95% in assay [3]; -0.09% in assay [4]; -1.75% in [5]; 0.28% in assay [6]. Moreover, the inhibition in [7] is 2.9%; in [8], 1.64%; in assay [9], 0.78%; in assay [10], 3.66%.
Take `N#Cc1ccc2c(-c3ccnc(NC4CC4)n3)c(-c3ccc(F)cc3)nn2c1`: the inhibition is -1.71% in [1]; 0.13% in assay [2]; -1.01% in assay [3]; 0.17% in [4]; -2.53% in assay [5]; -1.96% in [6]. Further, the inhibition is -0.86% in assay [7], -0.32% in [8], 0.27% in assay [9] and 1.33% in [10].
Consider `CNC(=O)c1sc(-n2cnc3cc(OC)c(OC)cc32)cc1OCc1ccccc1C(F)(F)F`, for which the inhibition is -0.49% in [1]; 3.02% in assay [2]; 0.51% in assay [3]; 0.67% in assay [4]; -0.52% in [5]; 2.9% in assay [6]. Further, the inhibition in assay [7] worked out at 3.46%; in assay [8] it was 2.9%; in assay [9] it was 2.7%; in assay [10], 5.53%.
As to `Nc1nonc1-c1nc2cnccc2n1C1CC1`, the inhibition is 5.07% and 5.46% in [1]; 3.94% and 2.63% in assay [2]; 7.79% and 4% in [3]; -0.5% and 1.35% in assay [4]; 0.32% and 1.21% in assay [5]; 3.32% and 0.59% in assay [6]. Further, the inhibition was 14.4% and 10.5% in [7]; 2.75% and 1.53% in assay [8]; 6.34% and 2.63% in assay [9]; 2.98% and -0.26% in assay [10].
On to `CS(=O)(=O)CCNCc1ccoc1-c1ccc2ncnc(Nc3ccc(OCc4ccccc4)cc3)c2c1`, for which the inhibition in assay [1] was 0.09%; in assay [2], 0.18%; in assay [3] it was -0.44%; in assay [4] it was -0.43%; in assay [5] it was -1.35%; in [6], 0.86%. The inhibition is -2.73% in [7], 1.56% in assay [8], 8.55% in assay [9] and -0.21% in assay [10].
As for `COc1cc(N2CCN(C(C)C)CC2)ccc1Nc1nc(Nc2cccc(F)c2C(=O)O)c2cc[nH]c2n1`, the inhibition in assay [1] is 4.14%; in assay [2], 3.26%; in [3], 6.33%; in assay [4], -2.13%; in assay [5], -1.74%; in assay [6] it was 1.97%. The inhibition in [7] came to 6.1%; in [8], 4.99%; in [9] it was 26.3%; in assay [10], 3.88%.
Consider `Fc1ccc(Nc2nccc(-c3c(-c4ccc(C(F)(F)F)cc4)nn4ncccc34)n2)cc1F`, for which the inhibition in assay [1] was 4.6%; in assay [2], 1.73%; in assay [3] it was 4.42%; in [4] it was -0.48%; in assay [5], 0.05%; in assay [6], 3%. Moreover, the inhibition in assay [7] turned out to be 3.73%; in [8], 3.02%; in assay [9], 4.46%; in assay [10], 3.45%.
Turning to `COC(=O)Nc1nc2cc(Oc3ccc(NC(=O)Nc4ccccc4)cc3)ccc2[nH]1`, the inhibition in assay [1] is 1.94%; in assay [2] it was 1.6%; in assay [3], 1.54%; in [4], -1.32%; in [5] it was -2.54%; in assay [6], -0.71%. Moreover, the inhibition in assay [7] was determined as 3.92%; in assay [8], 1.94%; in assay [9] it was 3.46%; in [10] it was 3.21%.
With `NC(=O)c1ccc2c(-c3ccnc(NCCCO)n3)c(-c3ccc(F)cc3)nn2c1`, the inhibition is 3.63% in [1]; 4.46% in assay [2]; 3.95% in [3]; 0.65% in assay [4]; 0.03% in assay [5]; 8.23% in assay [6]. The inhibition was 7.94% in assay [7], 10.1% in assay [8], 10.6% in assay [9] and 11.7% in assay [10].
For `CC1=C(C(=O)Nc2ccc3[nH]nc(C)c3c2)C(c2ccc(C(F)(F)F)cc2)CC(=O)N1` (stereo not given), the inhibition in assay [1] is 2.9%; in assay [2], 1.76%; in [3], 4.44%; in assay [4] it was 0.07%; in assay [5] it was 0.57%; in [6] it was 2.48%. Moreover, the inhibition came out at 2.75% in assay [7], 1.95% in assay [8], 6.02% in assay [9] and 3.37% in [10].
As to `NS(=O)(=O)c1cccc(N/C=C2\C(=O)Nc3ccccc32)c1`, the inhibition in assay [1] came out at 8.27%; in [2], 5.11%; in [3] it was 16.3%; in assay [4], 1.25%; in [5], 2.86%; in assay [6], 9.31%. In addition, the inhibition worked out at 14.3% in [7], 10.6% in assay [8], 32.8% in assay [9] and 10.6% in assay [10].
Turning to `c1ccc(-c2n[nH]cc2-c2ccnc(-c3ccc(OCCn4ccnc4)cc3)c2)nc1`, the inhibition in assay [1] was -1.38%; in assay [2] it was -0.35%; in assay [3], 0.74%; in assay [4], 0.1%; in [5] it was -0.86%; in [6] it was -5.5%. Further, the inhibition is -4.71% in assay [7], -3.83% in assay [8], -2.77% in assay [9] and -7.91% in assay [10].
